Source: PubChem BioAssay (NCATS)
Records with an inconclusive call do not appear. Calls of active or inactive are those of the source. Calls come from the whole dose curve; as a rule, active = well fitted inhibition curve with a large enough effect; inconclusive = small, poorly fitted or top-dose-only effect; inactive = flat fitted curve, though single readings scatter.

Molecular target: Lysine-specific demethylase 5B (Homo sapiens) (UniProt Q9UGL1)
Experiment: Optimization screen for KDM5B Histone Demethylases FDH coupled qHTS against the LOPAC library (AID 1347166)
Conditions: KDM5B demethylation, FDH-coupled NADH fluorescence (FDH is formaldehyde dehydrogenase); series mostly up to 57.5 µM
Procedure, shortened: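 KDM5BDeltaAP (200nM final) in 50mM HEPES pH 7.5, 0.01% Tween-20 was preincubated with compound for 10 min at room temperature. A substrate mix of 12.5uM H3K4Me3, 25uM a-ketoglutarate, ascorbate, Fe2+, NAD+ and formaldehyde dehydrogenase was then added. NADH fluorescence (340/450 nm) was read initially and after 30 min.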

Chain of Lysine-specific demethylase 5B (Homo sapiens) (Q9UGL1 whole entry, looked up): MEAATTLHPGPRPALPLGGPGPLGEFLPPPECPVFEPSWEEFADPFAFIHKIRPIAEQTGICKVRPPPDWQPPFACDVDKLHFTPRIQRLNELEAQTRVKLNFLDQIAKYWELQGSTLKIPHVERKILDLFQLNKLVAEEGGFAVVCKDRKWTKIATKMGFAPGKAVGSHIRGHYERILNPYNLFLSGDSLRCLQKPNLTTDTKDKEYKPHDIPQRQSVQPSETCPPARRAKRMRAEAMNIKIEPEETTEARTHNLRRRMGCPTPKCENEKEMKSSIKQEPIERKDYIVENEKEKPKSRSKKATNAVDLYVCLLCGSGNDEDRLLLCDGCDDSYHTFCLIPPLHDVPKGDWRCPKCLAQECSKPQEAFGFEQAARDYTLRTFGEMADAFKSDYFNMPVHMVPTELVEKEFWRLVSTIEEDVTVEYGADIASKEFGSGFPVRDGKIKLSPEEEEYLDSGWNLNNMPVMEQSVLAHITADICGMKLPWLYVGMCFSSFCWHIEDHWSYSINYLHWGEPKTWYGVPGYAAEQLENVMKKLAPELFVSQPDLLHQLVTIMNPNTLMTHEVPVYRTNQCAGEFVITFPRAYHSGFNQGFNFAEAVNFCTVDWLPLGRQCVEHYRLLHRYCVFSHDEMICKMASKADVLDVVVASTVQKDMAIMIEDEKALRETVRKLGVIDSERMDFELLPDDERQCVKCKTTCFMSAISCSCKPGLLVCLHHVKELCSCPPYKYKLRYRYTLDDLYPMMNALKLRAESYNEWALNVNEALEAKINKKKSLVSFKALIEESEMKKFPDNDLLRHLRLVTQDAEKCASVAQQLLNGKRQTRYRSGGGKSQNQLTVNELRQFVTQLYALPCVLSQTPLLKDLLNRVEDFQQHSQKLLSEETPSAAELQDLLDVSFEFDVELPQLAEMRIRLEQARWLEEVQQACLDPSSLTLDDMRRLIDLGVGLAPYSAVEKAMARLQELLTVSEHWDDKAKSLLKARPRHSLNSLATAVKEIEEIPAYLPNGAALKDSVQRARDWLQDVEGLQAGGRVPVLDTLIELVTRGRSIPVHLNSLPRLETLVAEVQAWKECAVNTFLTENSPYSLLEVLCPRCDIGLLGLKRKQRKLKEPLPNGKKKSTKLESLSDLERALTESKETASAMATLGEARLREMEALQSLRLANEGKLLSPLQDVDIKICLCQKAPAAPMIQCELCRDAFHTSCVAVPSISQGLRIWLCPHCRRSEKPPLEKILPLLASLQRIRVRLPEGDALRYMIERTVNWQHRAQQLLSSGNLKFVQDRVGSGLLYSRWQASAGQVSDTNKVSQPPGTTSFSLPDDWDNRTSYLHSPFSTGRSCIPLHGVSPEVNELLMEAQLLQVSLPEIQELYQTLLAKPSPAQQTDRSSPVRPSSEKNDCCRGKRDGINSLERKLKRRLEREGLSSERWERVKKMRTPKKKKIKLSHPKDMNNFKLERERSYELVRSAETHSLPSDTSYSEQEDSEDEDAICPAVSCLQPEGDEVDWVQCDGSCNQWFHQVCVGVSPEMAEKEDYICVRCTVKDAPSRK

SMILES | outcome
CCCN1CCO[C@@H]2c3cc(O)ccc3OC[C@H]21 | inactive
O=C(O)Cc1cnc[nH]1 | inactive
NCCc1c[nH]c2ccccc12 | inactive
CC(=O)NCCc1c[nH]c2ccccc12 | inactive
NC(=NCCC[C@H](N)C(=O)O)N[N+](=O)[O-] | inactive
NC(N)=NOCCC(N)C(=O)O (stereo not drawn) | inactive
C[C@]12CCC3C(CC[C@H]4C[C@H](O)CC[C@]34C)C1CC[C@@H]2C(=O)CO (stereo partly drawn) | inactive
O=C(Cc1ccc(Cl)c(Cl)c1)N1CCCCC1CN1CCCC1 (stereo not drawn) | inactive
O=C1CCCN1CC#CCN1CCCC1 | inactive
C/C=C(/C)C(=O)O[C@H]1C(C)=C2[C@H]([C@@H]1OC(=O)CCCCCCC)[C@@](C)(OC(C)=O)C[C@H](OC(=O)CCC)[C@@]1(O)[C@H]2OC(=O)[C@@]1(C)O | inactive
O=C(O)CC[N+](=O)[O-] | inactive
CC(=O)[C@H]1CCC2C3CC[C@H]4C[C@H](O)CC[C@]4(C)C3CC[C@@]21C (stereo partly drawn) | inactive
NCCc1c[nH]c2ccc(O)cc12 | inactive
CNCCc1c[nH]c2ccc(O)cc12 | inactive
C[N+]1(C)C2CCC1CC(OC(=O)C(CO)c1ccccc1)C2 (stereo not drawn) | inactive
S=C(NC1CCCCC1)N1CCC(c2cnc[nH]2)CC1 | inactive
CC(C)NC(C)Cc1ccc(I)cc1 (stereo not drawn) | inactive
c1ccc2sc(C3(N4CCCCC4)CCCCC3)cc2c1 | inactive
NC(CCP(=O)(O)O)C(=O)O (stereo not drawn) | inactive
C[C@@H](N)Cc1cnc[nH]1 | inactive
CC1=NN=C(c2ccc(N)cc2)c2cc3c(cc2C1)OCO3 | inactive
CC(Cc1ccc(O)cc1)NCC(O)c1cc(O)cc(O)c1 (stereo not drawn) | inactive
C[C@]12N[C@H](Cc3ccccc31)c1ccccc12 | inactive
CCCN(CCC)[C@@H]1CCc2ccc(O)cc2C1 | inactive
CCCN(CCC)C1CCc2ccc(O)cc2C1 (stereo not drawn) | inactive
C=CCN1CC[C@]23CCCCC2[C@H]1Cc1ccc(O)cc13 (stereo partly drawn) | inactive
C[C@@H]1O[C@H](C[N+](C)(C)C)C[C@H]1O | inactive
NC(=O)CN1CC(O)CC1=O (stereo not drawn) | inactive
